Values without a mark were called inactive. Activity calls are given as the source filed them. Unless noted, no stated cut-off is given here; in the data, active means inhibition above about 30%; inactive means the rest.

The record followed here is PubChem BioAssay.

The target in experiment [1] is Nuclear receptor coactivator 3 (Homo sapiens) (UniProt Q9Y6Q9). Description: NCOA3 GAL4-fusion reporter inhibition – cell-based, luminescence, quadruplicate, confirmation (AID 588792;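 active means mean inhibition over 43.08%, the solvent-only control mean plus 3 SD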;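 further: 0% = DMSO treated cells and 100% = gossypol at 36 µM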). The conditions noted are these: HEK293 GAL4-SRC3 luciferase reporter, at 3.6 µM, active compounds read high. For orientation: A reporter such as luciferase makes a cellular process visible.
Experiment [2] has as its system transactivating tegument protein VP16 (Human herpesvirus 1), Gal4-VP16 luciferase reporter. Kind of experiment: repression of VP16-driven luciferase reporter – cell-based, luminescence, high throughput, counter-screen for SRC3 inhibitor project (AID 588794). As to conditions: mammalian cells, at 3.6 µM, active compounds read high.

Chain of Nuclear receptor coactivator 3 (Homo sapiens) (Q9Y6Q9 whole entry, looked up, the tested form may be a part): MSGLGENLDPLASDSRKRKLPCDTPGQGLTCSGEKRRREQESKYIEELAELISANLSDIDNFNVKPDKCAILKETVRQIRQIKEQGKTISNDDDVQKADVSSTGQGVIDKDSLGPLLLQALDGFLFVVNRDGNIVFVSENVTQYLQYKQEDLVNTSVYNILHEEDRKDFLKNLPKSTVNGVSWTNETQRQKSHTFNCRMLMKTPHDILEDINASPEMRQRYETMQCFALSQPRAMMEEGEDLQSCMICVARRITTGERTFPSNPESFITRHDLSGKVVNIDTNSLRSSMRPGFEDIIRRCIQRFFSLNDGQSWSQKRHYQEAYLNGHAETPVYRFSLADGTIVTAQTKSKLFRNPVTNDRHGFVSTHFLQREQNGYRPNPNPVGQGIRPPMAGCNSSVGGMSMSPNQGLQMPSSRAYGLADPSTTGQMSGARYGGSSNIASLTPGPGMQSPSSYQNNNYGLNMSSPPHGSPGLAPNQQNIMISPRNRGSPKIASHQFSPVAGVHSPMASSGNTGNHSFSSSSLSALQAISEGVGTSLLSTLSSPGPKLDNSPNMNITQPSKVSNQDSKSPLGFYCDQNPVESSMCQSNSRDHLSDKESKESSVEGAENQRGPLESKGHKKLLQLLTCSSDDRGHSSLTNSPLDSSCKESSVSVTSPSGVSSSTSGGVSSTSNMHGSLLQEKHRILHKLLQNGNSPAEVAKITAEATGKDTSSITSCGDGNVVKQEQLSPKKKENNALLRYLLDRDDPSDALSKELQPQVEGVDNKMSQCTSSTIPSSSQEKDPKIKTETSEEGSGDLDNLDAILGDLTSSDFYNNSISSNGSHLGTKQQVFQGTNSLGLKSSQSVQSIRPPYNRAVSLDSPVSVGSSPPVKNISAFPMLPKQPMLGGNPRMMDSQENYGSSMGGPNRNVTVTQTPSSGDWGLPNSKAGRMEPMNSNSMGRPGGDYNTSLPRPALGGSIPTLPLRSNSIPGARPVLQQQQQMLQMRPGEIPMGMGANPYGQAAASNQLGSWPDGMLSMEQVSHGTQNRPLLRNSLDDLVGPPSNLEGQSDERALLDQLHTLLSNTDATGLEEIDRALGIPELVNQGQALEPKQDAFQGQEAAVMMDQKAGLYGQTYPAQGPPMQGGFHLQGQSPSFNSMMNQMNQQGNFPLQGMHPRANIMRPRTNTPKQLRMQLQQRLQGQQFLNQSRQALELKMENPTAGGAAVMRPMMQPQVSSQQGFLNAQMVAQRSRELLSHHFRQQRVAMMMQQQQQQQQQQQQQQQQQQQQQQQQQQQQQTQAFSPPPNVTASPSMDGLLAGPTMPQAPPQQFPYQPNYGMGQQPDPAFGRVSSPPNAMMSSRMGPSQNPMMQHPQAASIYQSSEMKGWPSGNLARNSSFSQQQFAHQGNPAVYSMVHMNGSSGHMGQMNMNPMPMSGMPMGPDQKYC

The term inhibition denotes the drop in the measured response relative to a control, in per cent. `COC(=O)/C(C#N)=C\c1c(OC)[nH]c2ccccc12`: the inhibition in experiment [1] was 18.6%; in experiment [2], 12.4%.

For the compound `COc1cccc(/C=N/NC(=O)c2ccc(=O)n(C)c2)c1O`, the inhibition in experiment [1] is 12.1%; in experiment [2], 9.91%.

Take `COc1ccc(OCCOCC(O)CN2CCOCC2)cc1` (stereo not given): the inhibition in experiment [1] was -13.2%; in experiment [2] it was -8.92%.

Take `O=C(c1cc2sccc2n1Cc1ccccc1)N1CCN(c2nc3ccccc3s2)CC1`: the values for the inhibition in experiment [1] and in experiment [2] were 2.32% and 35.9% (active), respectively.

Regarding `CN(C)S(=O)(=O)c1cccc(-c2nn(-c3ccccc3)cc2/C=C(\C#N)c2nc3ccccc3[nH]2)c1`, the figures for the inhibition in experiment [1] and in experiment [2] were 1.73% and -4.19%, respectively.

Consider `Cc1ccccc1NC1=NCC(c2ccc([N+](=O)[O-])cc2)S1` (stereo not given), for which the inhibition was 18% in experiment [1] and -2.52% in experiment [2].

For the compound `O=C(NNC(=O)c1cccnc1SCc1cccc([N+](=O)[O-])c1)c1ccccn1`, the inhibition in experiment [1] is 34.4%; in experiment [2] it was 30.1% (active).

Turning to `CCCC(=O)NC(c1ccc(OC)cc1)c1ccc2cccnc2c1O` (stereo not given), the inhibition in experiment [1] is 57.7% (active); in experiment [2], 63.7% (active).

Take `COc1ccc2c(c1)-c1c(ssc1=S)C(C)(C)N2S(=O)(=O)c1ccc(C)cc1`: the inhibition in experiment [1] is 2.95%; in experiment [2], 13.9%.

In the case of `CC(C)(Sc1cc(C(C)(C)C)c(O)c(C(C)(C)C)c1)Sc1cc(C(C)(C)C)c(O)c(C(C)(C)C)c1`, the inhibition was 15.9% in experiment [1] and -0.87% in experiment [2].

On to `O=C1N(c2cccc(Cl)c2)C(c2ccc(Cl)cc2)N2CCCN12` (stereo not given), for which the inhibition in experiment [1] is 3.22%; in experiment [2] it was -0.24%.

Consider `CCOC(=O)C1=CCN(S(=O)(=O)c2ccc(C)cc2)C1c1cccc(Cl)c1` (stereo not given), for which the inhibition was 15.1% in experiment [1] and 6.03% in experiment [2].

For the compound `CCCNc1nc(OC(C(F)(F)F)C(F)(F)F)nc(OC(C(F)(F)F)C(F)(F)F)n1`, the inhibition in experiment [1] was 7.26%; in experiment [2], -8.01%.

With `O=C(N/N=C\c1cc(Br)ccc1O)c1ccc(S(=O)(=O)N2CCCCC2)cc1`, the inhibition was 72.3% (active) in experiment [1] and 74.8% (active) in experiment [2].

`COC(=O)COc1cccc(NC(=O)c2cccs2)c1`: the figures for the inhibition in experiment [1] and in experiment [2] were -1.66% and -12.7%, respectively.

Consider `CCC(C)c1ccc(NC(=S)N2CCN(C(=O)C3CCCO3)CC2)cc1` (stereo not given), for which the inhibition in experiment [1] was 8.54%; in experiment [2], -1.88%.

For `Cc1ccc(C)c(S(=O)(=O)N2CCCCC2CCNC(=O)C(=O)NCc2ccncc2)c1` (stereo not given), the results for the inhibition in experiment [1] and in experiment [2] were 0.55% and 7.08%, respectively.

As for `COc1ccccc1C(CNc1ccc(S(=O)(=O)N2CCCC2)cc1[N+](=O)[O-])N(C)C` (stereo not given), the values for the inhibition in experiment [1] and in experiment [2] were 23.9% and 24.9%, respectively.

Take `CC(=O)c1c(C)n(-c2ccc(Br)cc2)c2ccc(O)cc12`: the inhibition in experiment [1] was 53.3% (active); in experiment [2], 30.8% (active).

Consider `COc1ccc(-c2nc(CSCC(=O)NCc3ccco3)c(C)o2)cc1`, for which the inhibition in experiment [1] was 42.1%; in experiment [2] it was -11.2%.

`CC1CCCCC1NC(=O)Cn1cnc2ccccc2c1=O` (stereo not given): the values for the inhibition in experiment [1] and in experiment [2] were 10.5% and -4.34%, respectively.

As for `CCOc1cccc(-n2nnnc2-c2ccc(OC)cc2)c1`, the results for the inhibition in experiment [1] and in experiment [2] were 7.46% and 14.6%, respectively.

As to `Cc1ccc(C(=O)C[n+]2ccc(Cc3ccccc3)cc2)cc1`, the inhibition in experiment [1] is -4.6%; in experiment [2], 14.8%.

In the case of `N=c1c(C(=O)NCC2CCCO2)cc2c(=O)n3ccccc3nc2n1Cc1cccnc1` (stereo not given), the inhibition in experiment [1] is -8.73%; in experiment [2] it was -5.19%.

Turning to `Cc1ccc(C(=O)N(Cc2cccs2)C2CCS(=O)(=O)C2)cc1` (stereo not given), the figures for the inhibition in experiment [1] and in experiment [2] were -5.57% and 0.26%, respectively.

With `COc1ccc(CCNc2ncnc3sccc23)cc1OC`, the inhibition in experiment [1] was 12%; in experiment [2] it was 42.6% (active).

As for `Cc1noc(C)c1CN1C(=O)NC2(CCCCCCC2)C1=O`, the figures for the inhibition in experiment [1] and in experiment [2] were 0.62% and -10.4%, respectively.

For `COc1ccc(CN(C)C(=O)c2cccc(NC(=O)CC3SC(N4CCCCC4)=NC3=O)c2)c(OC)c1` (stereo not given), the inhibition in experiment [1] was 26.9%; in experiment [2], 30.3% (active).

On to `O=C(/C=C/c1ccc([N+](=O)[O-])cc1)c1ccccc(=O)c1O`, for which the values for the inhibition in experiment [1] and in experiment [2] were 33% and 37.5% (active), respectively.

Consider `Cc1ccccc1OCCNC(=O)c1ccccc1Sc1ccccc1C#N`, for which the inhibition in experiment [1] is 6.19%; in experiment [2] it was 1.44%.
